Inconclusive results are not listed. Where a call stands in place of a potency, no number is given. Activity calls are given as the source filed them. The call rests on the fitted dose curve; in most records, active means well fitted activation curve with a large enough effect; inconclusive means small, poorly fitted or top-dose-only effect; inactive means no such curve, though single readings can be large or run the other way.
Experiment: qHTS assay for re-activators of p53 using a Luc reporter: Hit Validation; further: nearly all actives have a fitted effect of over 75% in size
Settings: p53-responsive luciferase reporter cells, luminescence, H1299 line expressing heat-sensitive Ala138Val p53; series mostly up to 46.1 µM
Summary of the method: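 Hit confirmation with a 1:5 dilution series, at 37 deg C for 24 hrs, in H1299 cells co-expressing temperature-sensitive p53-A138V and p53-responsive luciferase. Nocodazole served as control; luminescence read after 10 min with detection reagent.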
Potency means the concentration at half of the fitted maximal effect.

SMILES	Potency
Cc1ccc(C2C(C#N)=C(N)Oc3cc4c(cc32)OCO4)cc1 (stereo not drawn)	inactive
Fc1cccc2sc(Nc3nnc(-c4ccco4)o3)nc12	11.6 µM (active)
Cc1c(C(=O)N(C)c2ccccc2Cl)cnn1-c1ccccc1	inactive
CCCOc1ccc(-c2cc3onc(-c4ccccc4)c3c(=O)n2C)cc1	5.8 µM (active)
O=C(Oc1c(Cl)cc(Cl)c2cccnc12)c1cccc([N+](=O)[O-])c1	inactive
COC(=O)CSc1nc2cc3c(cc2cc1C#N)OCO3	inactive
c1ccc2sc(-c3ccc4c(c3)OCO4)nc2c1	2.31 µM (active)
N/C(=N\OC(=O)c1ccccc1Cl)c1ccc(Cl)cc1	9.2 µM (active)
Cc1ncsc1C(=O)Nc1nc2c(s1)CCCC2	1.84 µM (active)
COc1ccc(C(=O)C(CN2CCCC2)c2ccccc2)cc1 (stereo not drawn)	inactive
Cc1cc(C)cc(NC(=O)CSc2nnc(-c3ccccc3C)o2)c1	inactive
Cc1cc(Oc2ccccc2)nc(-c2ccccc2O)n1	inactive
COc1ccccc1NC(CC(=O)c1ccccc1)C(=O)OCC(=O)c1ccc(F)cc1 (stereo not drawn)	0.231 µM (active)
Fc1ccccc1/C=C/c1ccc2ccccc2n1	0.731 µM (active)
COc1ccc(-c2csc(NCc3ccco3)n2)cc1C	18.4 µM (active)
COc1ccc2[nH]c(=O)c3c(c2c1)OC(C)(C)C=C3	inactive
C=CCSC1=N/C(=C\c2cc(OCC)c(OC(C)=O)c([N+](=O)[O-])c2)C(=O)S1	inactive
Cn1c(CCN2CCCCC2)nc2cc(NC(=O)Nc3ccccc3)ccc21	inactive
O=C(NCCCNC1CCCCC1)c1ccc(/C=N/O)nc1	inactive

SMILES	Potency
COc1cc(NC(=O)CSCc2ccc(Cl)cc2)c(C(=O)O)cc1OC	inactive
Cc1cc(NC(=O)c2ccco2)sc1C	18.4 µM (active)
O=c1[nH]c(N/N=C/c2ccc(O)cc2)nc2ccccc12	4.61 µM (active)
COc1ccc([N+](=O)[O-])cc1NC(=O)CSCc1ccc(Br)cc1	inactive
Cc1cc(C)cc(NC(=O)c2sc3nc(C)cc(C)c3c2N)c1	11.6 µM (active)
CNC(=S)N/N=C/c1cc(Br)cc(Br)c1O	inactive
C#CCn1c(=NC(=O)c2cccs2)sc2cccc(OCC)c21	inactive
O=C(O)/C=C/c1nc(-c2ccccc2)n2ccccc12	inactive
Cc1ccc(C(=O)OCC(=O)NCC2COc3ccccc3O2)cc1 (stereo not drawn)	inactive
COc1ccc(/C(C)=N/Nc2nccnc2Cl)cc1	16.4 µM (active)
COc1cc(C2=NOC(C(=O)NCc3ccc(F)cc3)C2)cc(OC)c1OC (stereo not drawn)	inactive
O=C(NC(=S)NCCc1ccccc1)C1CCCCC1	23.1 µM (active)
O=c1[nH]c2ccc(N/C(=N/S(=O)(=O)c3ccccc3)c3ccccc3)cc2[nH]1	inactive
CCOC(=O)C1=C(C)Nc2ncnn2C1c1c[nH]c2ccccc12 (stereo not drawn)	inactive
N#CC(Cc1ccccc1)(Cc1ccccc1)C(=O)NN	inactive
O=C(NNc1c2ccccc2nc2ccccc12)c1ccc(O)cc1	inactive
Cc1cccc(NC(=S)NC(=O)C2CC2)c1	inactive
Cc1cc(NC(=O)c2c(F)c(F)c(F)c(F)c2F)no1	inactive
CN(C)c1cccc(C(=O)NNC(=O)CN2C(=O)C3CC=CCC3C2=O)c1 (stereo not drawn)	2.31 µM (active)
